Hit rate of the full screen: of about 360,000 compounds, about 780 (0.22%) were called active. No stated cut-off is given here; in the data, active means inhibition above about 8.5% (passing the limit was not always enough); inconclusive means no clear call, values can overlap the other calls. This excerpt belongs to a sample that is enriched for actives.

The subject of the assay is Mycobacterium tuberculosis FadD28 fatty-acid-AMP ligase. Nature of the assay: inhibitors of FadD28 bisubstrate probe binding, primary screen, biochemical, fluorescence polarization, single point (AID 588549). The settings on record: at 12.5 µM, active compounds read high. A general note: In fluorescence polarisation assays a small probe gives low polarisation when free and higher when bound to something large.
A word on the inhibition: it is the drop in the measured response relative to a control, in per cent. In the case of `O=C1c2ccccc2C(=O)N1c1ccccc1S(=O)C(F)(F)F` (stereo unspecified), the inhibition was -3.78% (inactive).

`CC(=O)N1CCN(S(=O)(=O)c2ccc(C)c([N+](=O)[O-])c2)C1C(C)C` (stereo unspecified): the inhibition was -3.8% (inactive).

Regarding `COc1ccccc1CNC(=O)CSc1nc(=O)n(Cc2ccncc2)c2c1CCC2`, the inhibition was -0.173% (inactive).

For `COc1ccccc1C(=O)NC(=S)NC12CC3CC(CC(C3)C1)C2`, the inhibition is -0.832% (inactive).

With `O=C(COC(=O)c1cccc(Cl)c1)NC(=O)NCc1ccccc1`, the inhibition was -1.95% (inactive).

In the case of `N#CCN(C(=O)COC(=O)C1CC2CCCC(C1)C2=O)c1ccccc1` (stereo unspecified), the inhibition is 0.44% (inactive).

Regarding `CNS(=O)(=O)c1cnccc1N1CCN(c2cccc(C)c2)CC1`, the inhibition was -0.922% (inactive).

In the case of `CC1=CC2=NC(=O)CC(C)(C(=O)N(CC(=O)NC(C)(C)C)Cc3ccccc3)N2C=C1` (stereo unspecified), the inhibition is 0.336% (inactive).

Consider `COc1ccc(C(=O)NCc2ccc(Cl)cc2)cc1S(=O)(=O)N1CCCC1`, for which the inhibition is 39.8% (active).

On to `O=C(CSc1n[nH]c(=O)n1-c1ccccc1)Nc1ccccc1C(F)(F)F`, for which the inhibition was -1.05% (inactive).

For the compound `COc1ccc(C(=O)NCc2ccc(C)cc2)cc1S(=O)(=O)N1CCCC1`, the inhibition was 28% (active).

In the case of `COc1cccc(N2C(=O)NC(=O)/C(=C\c3ccc([N+](=O)[O-])s3)C2=O)c1`, the inhibition is 16.4% (active).

Take `CCC(CC)c1nnc(NC(=O)c2nn(C)c(=O)c3ccccc23)s1`: the inhibition is -1.39% (inactive).

For `CC(C)CC(=O)Nc1nnc(S(=O)(=O)N(C)c2ccc(Cl)cc2)s1`, the inhibition was 19.6% (active).

As to `Cc1ccc(NC(=O)CN2C(=O)NC(C)(c3ccc(Cl)cc3)C2=O)c(Br)c1` (stereo unspecified), the inhibition was -1.17% (inactive).

Take `CS(=O)(=O)N(Cc1ccccc1)c1ccc(C(=O)NN=C2CCCCCC2)cc1`: the inhibition is -7.2% (inactive).

Consider `CCN(CC)C(CNC(=O)CSc1nnnn1-c1cccc(F)c1)c1ccco1` (stereo unspecified), for which the inhibition was -0.979% (inactive).

In the case of `CO[C@@H]1[C@@H](OC(N)=O)[C@@H](O)C(Oc2ccc3c(O)c(NC(=O)c4ccc(O)c(CC=C(C)C)c4)c(=O)oc3c2C)OC1(C)C` (stereo partly specified), the inhibition is -2.46% (inactive).

With `CCOCN(C(=O)Cn1c(C(C)O)nc2ccccc21)c1c(C)cccc1CC` (stereo unspecified), the inhibition was -5.11% (inactive).

Turning to `CN(CC#CCC(c1ccccc1)c1ccccc1)C(C)(C)C`, the inhibition is -4.42% (inactive).

Take `COc1ccc(C(=O)c2c(C)c(CCC#N)n3ccccc23)c(OC)c1`: the inhibition was -2.38% (inactive).

With `COc1cc(CCC(=O)N2CCN(c3ccccc3Cl)CC2)cc(OC)c1OC`, the inhibition was 67.4% (active).

Regarding `OC(CNC1CCCC1)COc1ccc(F)cc1` (stereo unspecified), the inhibition was -4.58% (inactive).

As to `COc1c(O)cc2oc(-c3ccc(O)c(O)c3)cc(=O)c2c1O`, the inhibition was 13.9% (active).

On to `CC(C)C(NC(=O)c1c(F)cccc1F)C(=O)NNC(=O)c1ccccc1` (stereo unspecified), for which the inhibition is -3.91% (inactive).

Take `Cc1c(C(=O)CN2CCOCC2)[nH]c2ccccc12`: the inhibition was -2.15% (inactive).

As for `Cc1noc(C)c1-c1ccc(C(=O)NCc2ccncc2)c2occc12`, the inhibition is -2.15% (inactive).

As to `COC(=O)C1(C)CC1(c1ccccc1)c1ccccc1` (stereo unspecified), the inhibition was -0.161% (inactive).

With `C[C@H]1CN([C@@H](C)CO)C(=O)c2cc(C3=CCCCC3)cnc2O[C@@H]1CN(C)C(=O)Cc1ccccc1`, the inhibition is -1.03% (inactive).

In the case of `OC1CN=C2Sc3ccccc3N2C1` (stereo unspecified), the inhibition is -1.93% (inactive).

For the compound `Cc1ccc(N2CCN(S(=O)(=O)c3ccc(F)cc3)CC2)c(C)c1`, the inhibition is -3.77% (inactive).

Take `CCC(C)N1C(=O)S/C(=C/c2ccc(Sc3nc4ccccc4[nH]3)o2)C1=O` (stereo unspecified): the inhibition is -0.197% (inactive).

For `COc1ccccc1CNC(=O)c1ccc(Cl)c(S(=O)(=O)N2CCCC2)c1`, the inhibition is 1.35% (inactive).

In the case of `COc1ccc(Br)cc1/C=N/Nc1ccc(S(=O)(=O)Nc2ccccc2C(=O)O)cc1[N+](=O)[O-]`, the inhibition is -1.21% (inactive).

For `COc1cc(CNCc2ccc(OC)c3ccccc23)cc(OC)c1OC`, the inhibition was -0.377% (inactive).

Turning to `Cc1nn(C(C)CC(=O)O)c(C)c1C` (stereo unspecified), the inhibition was -1.05% (inactive).

With `CCCC1C(c2ccccc2)C(C#N)(C#N)C2(C#N)CC1(N)NC2=O` (stereo unspecified), the inhibition was -0.503% (inactive).

On to `O=C(CN1C(=O)NC2(CCCC2)C1=O)NCC1CCCO1` (stereo unspecified), for which the inhibition was -1.47% (inactive).

With `CS/C(=C\[N+](=O)[O-])Nc1ccc(C)cc1`, the inhibition is 2.23% (inactive).

For `COc1ccc(C(=O)NCC2CCCO2)cc1S(=O)(=O)NCc1ccc(Cl)cc1` (stereo unspecified), the inhibition is -1.14% (inactive).

`O=C(Cn1c2[n+](c3ccc(C(F)(F)F)cc31)CCCCC2)Nc1c(F)cccc1F`: the inhibition is 4.18% (inactive).

As to `C[C@H]([C@@H](O)[C@@H](O)[C@@H](C)C(C)(C)C)[C@H]1CC[C@H]2C3CC[C@H]4C[C@H](OS(=O)(=O)O)[C@@H](OS(=O)(=O)O)C[C@]4(C)[C@H]3CC[C@]12C` (stereo partly specified), the inhibition was -4.53% (inactive).

As to `CC1(C)CC(=O)C=C(NCc2ccncc2)C1`, the inhibition is 1.4% (inactive).

Turning to `O=c1/c(=C/c2ccc(CNS(=O)(=O)c3ccccc3)o2)sc2n1CCN=2`, the inhibition is -4.15% (inactive).

For `CC1CCCCC1NC(=O)c1cc(=O)[nH]c2ccccc12` (stereo unspecified), the inhibition was -0.133% (inactive).

As for `CC1CCCC(C)N1C(=O)COC(=O)COc1ccccc1C#N` (stereo unspecified), the inhibition was -1.75% (inactive).

As to `O=S(=O)(NCCCCCCNS(=O)(=O)c1c(F)cccc1F)c1ccc2c(c1)OCCO2`, the inhibition is -2.1% (inactive).

For the compound `CN(C)c1ccc(Nc2c3c4c(cccc4n(C)c2=O)C(=O)c2ccccc2-3)cc1`, the inhibition is -0.49% (inactive).

On to `CC(C(=O)N1CCOCC1)N1c2cccc3cccc(c23)S1(=O)=O` (stereo unspecified), for which the inhibition is -1.36% (inactive).

For `Cc1nnc(CN(C)Cc2cn[nH]c2-c2ccc(-c3ccccc3)cc2)o1`, the inhibition is -1.34% (inactive).

As to `CCCn1c(=S)[nH]c2ccc(C(F)(F)F)cc21`, the inhibition was -2.34% (inactive).

With `CCCCn1c(N)c(N2CCOCC2)c(=O)n(CC(=O)NCCc2ccccc2)c1=O`, the inhibition was 0% (inactive).

For `Cc1ccc(N2CCN(S(=O)(=O)N(C)C)CC2)cc1Cl`, the inhibition was 0.0335% (inactive).

In the case of `CC1CCN(C(=O)c2cc3nc(C4CC4)cc(C(F)(F)F)n3n2)CC1`, the inhibition is -2.25% (inactive).

For the compound `COc1ccc(OC)c(S(=O)(=O)N(C)CC(=O)N2CCN(c3ccccc3)CC2)c1`, the inhibition is -3.85% (inactive).

With `CN(C(=O)C1CCN(c2ncnc3c2nc2n3CCCCC2)CC1)C1CCCCC1`, the inhibition is -3.36% (inactive).
